From PubChem BioAssay
Hits are enriched below; roughly 3.8% of the tested compounds scored in any of these assays.
ADAM10 inh: inhibitors of human ADAM10. recombinant ADAM10, EDANS/DABCYL FRET peptide cleavage, 3 h. 0.62% of 370,000 active. inhibition, % at 7 µM;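 active means inhibition above a per-campaign cutoff equal to the mean of compounds falling between control-based bounds plus 3 SD, cut at about 20% in these data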
ADAM17 inh: inhibits human ADAM17 | AID 720648 | recombinant ADAM17, EDANS/DABCYL FRET peptide cleavage | 0.83% of 370,000 active | inhibition, % at 6.95 µM | P78536;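 active means inhibition above the mean of compounds lying between control limits plus 3 SD, set per campaign, cut at about 8.5% in these data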
Ecoli rRNA inh: inhibitors of bacterial rRNA selective over humanized ribosomes. 1.6% of 350,000 active. AID 720706. GFP signal change (wild-type ribosome), % (test concentration not listed). E. coli WT GFP vs humanized-ribosome RFP mutants, fluorescence, 24 h; stronger effect = lower value; DMSO median 0, no signal -100;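 active means significant combined selectivity score with lowered wild-type GFP, culture density cut under 30%, mutant RFP and density less affected; inactive means any of these conditions unmet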
KLK7 zymogen act: activators of human kallikrein-7 zymogen | P49862 | AID 652039 | 0.9% of 370,000 active | activation, % at 7 µM | purified proKLK7, EDANS-DABCYL substrate fluorescence; 100% is mature enzyme control, 0% vehicle;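 active means activation above the mean of all tested compounds plus 3 SD, computed per campaign excluding outliers beyond control limits, cut at about 13% in these data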
Target sequence (P49862 whole entry, looked up): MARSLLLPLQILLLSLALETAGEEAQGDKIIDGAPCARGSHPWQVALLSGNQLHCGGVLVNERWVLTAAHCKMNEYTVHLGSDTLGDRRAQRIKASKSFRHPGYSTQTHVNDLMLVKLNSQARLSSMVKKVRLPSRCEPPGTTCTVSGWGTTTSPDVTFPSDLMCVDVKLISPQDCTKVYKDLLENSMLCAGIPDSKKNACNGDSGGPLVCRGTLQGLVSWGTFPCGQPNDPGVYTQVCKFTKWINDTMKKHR
FGF22 binding: binders of recombinant human FGF22 by thermal shift. activity (Tm shift, normalised), % at 9.99 µM. 1.5% of 340,000 active. Q9HCT0. SYPRO orange fluorescence; percent of sucrose octasulfate shift, DMSO zero;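 active means mean Tm shift, scaled 0 neutral to 100 positive control, at about 1.3% or above, every replicate too, limit read from the data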
Target sequence (Q9HCT0 whole entry, looked up): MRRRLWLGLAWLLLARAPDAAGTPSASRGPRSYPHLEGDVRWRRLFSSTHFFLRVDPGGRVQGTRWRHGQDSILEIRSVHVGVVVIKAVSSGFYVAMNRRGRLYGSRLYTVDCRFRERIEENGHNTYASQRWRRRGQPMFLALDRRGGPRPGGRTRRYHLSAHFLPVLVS
Large screens that a line does not name were inactive.

CCN(CC(O)Cn1c2ccccc2c2ccccc21)S(=O)(=O)c1ccc(F)cc1 (stereo unspecified)	none (no result: Ecoli rRNA inh, FGF22 binding)
O=C(N/C=C/n1cnc2cc(C(F)(F)F)ccc21)c1ccc(F)cc1	none (no result: Ecoli rRNA inh)
CC1=C(C(=O)OCC(Br)(Br)Br)C(c2cccc([N+](=O)[O-])c2)NC(=O)N1CCCC(=O)O (stereo unspecified)	Ecoli rRNA inh -20
C[C@@H]1CCCCO[C@@H](CN(C)C(=O)Cc2ccccc2)[C@H](C)CN([C@H](C)CO)C(=O)c2cc(NS(=O)(=O)c3ccc(Cl)cc3)ccc2O1	none (no result: ADAM10 inh, ADAM17 inh, KLK7 zymogen act)
FC(F)(F)c1ccccc1Cc1c(-c2ccccc2)nc2ccc(Br)cn12	Ecoli rRNA inh -27.2
CN(C(=O)CSc1nc2ccccc2s1)c1c(N)n(Cc2ccccc2)c(=O)[nH]c1=O	FGF22 binding 42.9
CN(C)C(=O)[C@@H]1[C@@H](CO)[C@@H]2Cn3c(ccc(C4=CCCC4)c3=O)[C@H]1N2CC1CC1	none (no result: ADAM10 inh, ADAM17 inh, KLK7 zymogen act, FGF22 binding)
O=C(c1cnccn1)N1CC(=O)N2[C@H](CO)[C@H](c3ccc(C#CCc4ccccc4)cc3)[C@H]2C1	none (no result: ADAM10 inh, ADAM17 inh, KLK7 zymogen act)
COc1ccc(-c2ccc3c(c2)[C@@H]2[C@@H](CCN2C(=O)Cc2ccccn2)[C@@H](CO)N3C)cc1	none (no result: ADAM10 inh, ADAM17 inh, KLK7 zymogen act, FGF22 binding)
CCn1c(C)csc1=NC(=O)c1ccccc1	none (no result: Ecoli rRNA inh, FGF22 binding)
O=C(CSc1ccccc1)N/N=C/c1ccccc1O	Ecoli rRNA inh -19
COc1ccc(NC(=O)N2C[C@@H](O)COC[C@H]3O[C@@H](CC(=O)NC4Cc5ccccc5C4)CC[C@@H]32)cc1	none (no result: ADAM10 inh, ADAM17 inh, KLK7 zymogen act)
COc1cccc(CN2CCN(C(=O)c3cc(-c4cccnc4)nc4ccc(C)cc34)CC2)c1	Ecoli rRNA inh -27.4
O=C1c2ccccc2C(c2nnnn2Cc2ccccc2)N1CCc1ccc(O)cc1 (stereo unspecified)	Ecoli rRNA inh -28
Cc1ccc(NC(=O)c2ccc([N+](=O)[O-])o2)cc1S(=O)(=O)N1CCOCC1	Ecoli rRNA inh -23.4
CCCCN(C)CCCNC(=O)c1cn(CC)c2ccc(S(=O)(=O)N3CCc4ccccc4C3)cc2c1=O	none
CCOC(=O)Cc1csc(NC(=O)c2cc(C)cc(C)c2)n1	Ecoli rRNA inh -25.2
O=C(C[C@@H]1C[C@H]2c3cc(NS(=O)(=O)c4ccccc4)ccc3O[C@H]2[C@H](CO)O1)NCC1CC1	none (no result: ADAM10 inh, ADAM17 inh, KLK7 zymogen act)
CCc1ccc(/C=C\C(=O)N2CCCC2)cc1	Ecoli rRNA inh -19
CCNC(=O)NC(=O)CSc1ccc2ccccc2c1	FGF22 binding 43
CO[C@@H]1CN(C)C(=O)c2ccc(NC(C)=O)cc2OC[C@@H](C)N(C(=O)c2ccccn2)C[C@H]1C	none (no result: ADAM10 inh, ADAM17 inh, KLK7 zymogen act)
Cc1ccccc1-c1ccc(C2[C@@H]3CN(C(=O)Cc4ccncc4)C[C@H]2N3)cc1 (stereo partly specified)	none (no result: ADAM10 inh, ADAM17 inh, KLK7 zymogen act)
COc1cccc(-c2ccc([C@@H]3[C@H]4CN(C(=O)C5CC5)CC(=O)N4[C@H]3CO)cc2)c1	none (no result: ADAM10 inh, ADAM17 inh, KLK7 zymogen act, FGF22 binding)
Cc1ccc(NC(=O)C2=CC(c3ccc(C)cc3)=NS(=O)(=O)N2C)cc1	none
CSc1nnc2c(n1)OC(c1ccccn1)N(C(C)=O)c1ccccc1-2 (stereo unspecified)	FGF22 binding 43.4 (no result: Ecoli rRNA inh)
O=C1COc2ccc(C(=O)COC(=O)CNC(=O)c3ccco3)cc2N1	FGF22 binding 43
CN(C)CC(=O)Nc1ccc2c(c1)[C@@H]1C[C@@H](CC(=O)N3CCOCC3)O[C@@H](CO)[C@@H]1O2	none (no result: ADAM10 inh, ADAM17 inh, KLK7 zymogen act)
Cc1ccc(S(=O)(=O)N(C)C[C@@H]2OCCCC[C@H](C)Oc3ccc(NC(=O)Nc4cccc5ccccc45)cc3C(=O)N([C@@H](C)CO)C[C@H]2C)cc1	none (no result: ADAM10 inh, ADAM17 inh, KLK7 zymogen act)
COc1cccc2c(=O)ccoc12	none (no result: Ecoli rRNA inh, FGF22 binding)
COc1ccc(CN2CC3(CCN(S(=O)(=O)c4ccc(C)cc4)CC3)c3c([nH]c4cc(OC)ccc34)[C@@H]2CO)cc1	none (no result: ADAM10 inh, ADAM17 inh, KLK7 zymogen act, FGF22 binding)
COc1ccc2c3c([nH]c2c1)[C@@H](CO)N(Cc1ccccn1)CC31CN(C(=O)c2ccccn2)C1	none (no result: ADAM10 inh, ADAM17 inh, KLK7 zymogen act)
COC(=O)c1ccc(NC(=O)c2cccc(C)c2[N+](=O)[O-])cc1	Ecoli rRNA inh -22
COc1ccc(Br)cc1/C=C/C(=O)NCC(=O)O	FGF22 binding 43.5
Cc1ccc(S(=O)(=O)NCC(=O)N/N=C/c2ccccc2O)cc1	Ecoli rRNA inh -31
COc1ccccc1C#Cc1ccc([C@H]2[C@H](CO)N3CCCCN(C(=O)C4CC4)C[C@@H]23)cc1	none (no result: ADAM10 inh, ADAM17 inh, Ecoli rRNA inh, KLK7 zymogen act)
C[C@H]1CN([C@@H](C)CO)C(=O)c2cccc(NS(=O)(=O)c3ccccc3)c2O[C@H]1CN(C)C(=O)Nc1ccc2c(c1)OCO2	none (no result: ADAM10 inh, ADAM17 inh, KLK7 zymogen act)
O=C(Cc1ccccn1)NCC[C@H]1CC[C@@H](NC(=O)CN2CCOCC2)[C@H](CO)O1	none (no result: ADAM10 inh, ADAM17 inh, KLK7 zymogen act)
CCOC(=O)c1c(NC(=O)CC2SC(N)=NC2=O)sc(C)c1C (stereo unspecified)	FGF22 binding 43.3
ONC(=Nc1ccccc1Cl)c1ccccc1Cl	Ecoli rRNA inh -31.5
COC(=O)C1CCCCN1C(=O)c1cc(COc2cccc3cnccc23)on1 (stereo unspecified)	Ecoli rRNA inh -31
COc1ccc(NC(=O)CSc2nccn2C)cc1S(N)(=O)=O	FGF22 binding 2.4
CC(NC(=S)Nc1ccc([N+](=O)[O-])cc1)c1ccncc1 (stereo unspecified)	Ecoli rRNA inh -27
Cc1cc(CNC(=O)COc2ccc(C)c(C)c2)c2ccccc2n1	Ecoli rRNA inh -25
CN(CCOc1ccccc1)CC(=O)Nc1ccc(Cl)c(S(=O)(=O)N(C)C)c1	Ecoli rRNA inh -37
Cc1cc(-c2nnc(SCC(=O)c3ccc4c(c3)OCCO4)o2)no1	FGF22 binding 44
CCOC(=O)Cc1csc(NC(=O)c2cc3ccccc3o2)n1	Ecoli rRNA inh -19.2 (no result: FGF22 binding)
COc1ccccc1/C=C/c1nc(C#N)c(N(C)C)o1	none
COc1ccc(Nc2nc3c(C)cccc3cc2C#N)cc1	FGF22 binding 43
CC[C@@H]1C/C=C\C[C@H](c2ccccc2)NC(=O)CCC(=O)N1	none (no result: ADAM10 inh, ADAM17 inh, KLK7 zymogen act, FGF22 binding)
CC(C)N(C(=O)[C@H]1C[C@H](CC(=O)NCc2ccco2)C(=O)N2CCc3c([nH]c4cc(-c5ccco5)ccc34)[C@]12C)C(C)C	KLK7 zymogen act 35
CCN1C(=O)C(CC(=O)Nc2cccc(C(C)=O)c2)S/C1=N\c1ccccn1 (stereo unspecified)	none
CN1/C(=C\C(=O)Nc2ccc(Cl)cc2)C(C)(C)c2ccccc21	FGF22 binding 43.6
CC(C)[C@@H](C)NC(=O)N(C)C[C@@H]1OCc2ccccc2-c2c(n(C)c3ccccc23)C(=O)N([C@H](C)CO)C[C@H]1C	none (no result: ADAM10 inh, ADAM17 inh, KLK7 zymogen act, FGF22 binding)
COc1cc(/C(C)=N/NC(=O)c2ccc(CSc3nncn3C)cc2)cc(OC)c1OC	FGF22 binding 43.3 (no result: Ecoli rRNA inh)
CNC(=O)C[C@H]1CC[C@@H]2[C@H](COC[C@H](O)CN2Cc2ccc(Cl)c(Cl)c2)O1	none (no result: ADAM10 inh, ADAM17 inh, KLK7 zymogen act)
COc1ccccc1N(CC(=O)N(CC(C)C)CC(C)C)S(=O)(=O)c1cccs1	FGF22 binding 43
COc1cccc(OCC(=O)Nc2cc(Cl)ccc2Oc2ccccc2)c1	none
Cn1cnc(S(=O)(=O)N[C@H]2C=C[C@H](CC(=O)NCC3CC3)O[C@H]2CO)c1	none (no result: ADAM10 inh, ADAM17 inh, KLK7 zymogen act)
